In PubChem BioAssay (Tox21):
Unmarked numbers belong to inactive results. Records with an inconclusive call do not appear. Entries that show only a call come without a potency. The source made the active and inactive calls. Unless noted, calls come from the whole dose curve; as a rule, active = well fitted curve in the direction sought with a large enough effect in the repeat runs; inconclusive = weak or mixed curves; inactive = no such curve, though single readings can be large; an effect the other way counts as inactive or inconclusive.

Columns and labels:
[1] = molecular target: Androgen receptor (Homo sapiens) (UniProt P10275); experiment: qHTS assay to identify small molecule agonists of the androgen receptor (AR) signaling pathway in the presence of an antagonist (AID 1259381; calls by dose curve; note: nearly all actives have a fitted effect of over 15% in size)
Chain of Androgen receptor (Homo sapiens) (P10275 whole entry, looked up): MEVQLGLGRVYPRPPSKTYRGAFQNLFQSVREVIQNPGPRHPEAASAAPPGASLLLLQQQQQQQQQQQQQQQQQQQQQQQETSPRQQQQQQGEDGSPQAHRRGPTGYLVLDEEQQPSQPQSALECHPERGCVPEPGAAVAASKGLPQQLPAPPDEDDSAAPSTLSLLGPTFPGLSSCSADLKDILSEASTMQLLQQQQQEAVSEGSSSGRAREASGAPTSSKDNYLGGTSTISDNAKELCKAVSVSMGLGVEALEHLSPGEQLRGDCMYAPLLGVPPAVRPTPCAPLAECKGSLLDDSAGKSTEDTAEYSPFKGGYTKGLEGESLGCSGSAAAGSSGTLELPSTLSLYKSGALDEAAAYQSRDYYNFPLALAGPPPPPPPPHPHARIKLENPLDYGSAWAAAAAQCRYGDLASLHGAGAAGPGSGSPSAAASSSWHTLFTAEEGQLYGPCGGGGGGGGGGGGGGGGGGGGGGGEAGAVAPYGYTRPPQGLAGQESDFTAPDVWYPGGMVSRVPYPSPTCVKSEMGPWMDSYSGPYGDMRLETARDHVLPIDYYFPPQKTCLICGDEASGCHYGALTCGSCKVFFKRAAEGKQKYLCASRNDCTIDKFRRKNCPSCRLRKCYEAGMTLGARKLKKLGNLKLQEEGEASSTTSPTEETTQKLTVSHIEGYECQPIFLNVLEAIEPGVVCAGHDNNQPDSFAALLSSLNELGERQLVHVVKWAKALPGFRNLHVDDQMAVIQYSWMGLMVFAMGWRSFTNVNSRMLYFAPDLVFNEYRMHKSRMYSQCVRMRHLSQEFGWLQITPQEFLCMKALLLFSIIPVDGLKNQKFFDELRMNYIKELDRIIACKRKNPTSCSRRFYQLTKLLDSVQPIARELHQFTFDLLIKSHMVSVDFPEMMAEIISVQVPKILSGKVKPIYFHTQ
How it was run: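 Agonist-mode confirmation screen: human MDA-kb2 cells stably expressing luciferase under an MMTV promoter bearing AR and GR response elements, co-treated with 3.0uM nilutamide (final). Luminescence measured after 16hr compound incubation.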

[2] = qHTS assay to identify small molecule antagonists of the estrogen receptor beta (ER-beta) signaling pathway - cell viability counter screen (AID 1259382);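 note: HEK293T cells carrying ER-beta-UAS-bla reporter stimulated with estradiol; series mostly up to about 92 µM; nearly all actives have a fitted effect of over 55% in size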
How it was run: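 Cytotoxicity counter screen multiplexed with the beta-lactamase antagonist assay: GripTite HEK293T ER-beta-bla cells were treated 16 hr with test chemicals in the presence of 1nM 17-beta-estradiol, and viability was measured by CellTiter-Glo.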

[3] = molecular target: Estrogen receptor (Homo sapiens) (UniProt P03372); experiment: qHTS assay to identify small molecule agonists of the estrogen receptor alpha (ER-alpha) signaling pathway in the presence of an antagonist (AID 1259383; calls by dose curve; note: top concentration of the series differs between compounds; nearly all actives have a fitted effect of over 15% in size)
Chain of Estrogen receptor (Homo sapiens) (P03372 whole entry, looked up): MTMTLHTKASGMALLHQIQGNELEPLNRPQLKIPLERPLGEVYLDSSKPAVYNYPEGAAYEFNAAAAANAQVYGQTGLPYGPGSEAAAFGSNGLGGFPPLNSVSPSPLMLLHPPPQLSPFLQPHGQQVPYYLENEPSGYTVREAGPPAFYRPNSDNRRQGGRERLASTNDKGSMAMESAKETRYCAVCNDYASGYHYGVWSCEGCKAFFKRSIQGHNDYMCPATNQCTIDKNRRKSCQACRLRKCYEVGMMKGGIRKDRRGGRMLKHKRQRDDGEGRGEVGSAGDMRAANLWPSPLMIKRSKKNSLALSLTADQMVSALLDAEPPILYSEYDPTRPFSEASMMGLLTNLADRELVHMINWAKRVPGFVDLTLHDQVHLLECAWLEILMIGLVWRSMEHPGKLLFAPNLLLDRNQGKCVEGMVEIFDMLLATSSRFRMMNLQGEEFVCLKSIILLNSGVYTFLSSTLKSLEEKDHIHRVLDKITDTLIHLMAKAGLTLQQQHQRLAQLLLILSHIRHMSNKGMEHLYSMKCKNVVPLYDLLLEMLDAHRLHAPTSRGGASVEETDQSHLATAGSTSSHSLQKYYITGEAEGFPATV
How it was run: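 Agonist-mode confirmation in the presence of the ER antagonist ICI-182,780 at 10.0nM final. Breast-derived VM7Luc4E2 reporter cells were exposed to compounds for 22hr, and ERE-driven luciferase was quantified by luminescence.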

[4] = qHTS assay to identify small molecule agonists or antagonists of the thyroid stimulating hormone receptor (TSHR) signaling pathway - wild type cell line counter screen (AID 1259384; calls by dose curve)
How it was run: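 Wild-type HEK293 cells were plated 18 h at 37 C/5% CO2, pin-dosed with compound plus Ro20-1724 medium, held 30 min at room temperature, then given cAMP-d2 and anti-cAMP-cryptate; fluorescence was read after 1 h. Fifteen concentrations, triplicate.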

[5] = molecular target: Thyrotropin receptor (Homo sapiens) (UniProt P16473); experiment: qHTS assay to identify small molecule antagonists of the thyroid stimulating hormone receptor (TSHR) signaling pathway (AID 1259385; calls by dose curve; note: nearly all actives have a fitted effect of over 20% in size)
Chain of Thyrotropin receptor (Homo sapiens) (P16473 whole entry, looked up): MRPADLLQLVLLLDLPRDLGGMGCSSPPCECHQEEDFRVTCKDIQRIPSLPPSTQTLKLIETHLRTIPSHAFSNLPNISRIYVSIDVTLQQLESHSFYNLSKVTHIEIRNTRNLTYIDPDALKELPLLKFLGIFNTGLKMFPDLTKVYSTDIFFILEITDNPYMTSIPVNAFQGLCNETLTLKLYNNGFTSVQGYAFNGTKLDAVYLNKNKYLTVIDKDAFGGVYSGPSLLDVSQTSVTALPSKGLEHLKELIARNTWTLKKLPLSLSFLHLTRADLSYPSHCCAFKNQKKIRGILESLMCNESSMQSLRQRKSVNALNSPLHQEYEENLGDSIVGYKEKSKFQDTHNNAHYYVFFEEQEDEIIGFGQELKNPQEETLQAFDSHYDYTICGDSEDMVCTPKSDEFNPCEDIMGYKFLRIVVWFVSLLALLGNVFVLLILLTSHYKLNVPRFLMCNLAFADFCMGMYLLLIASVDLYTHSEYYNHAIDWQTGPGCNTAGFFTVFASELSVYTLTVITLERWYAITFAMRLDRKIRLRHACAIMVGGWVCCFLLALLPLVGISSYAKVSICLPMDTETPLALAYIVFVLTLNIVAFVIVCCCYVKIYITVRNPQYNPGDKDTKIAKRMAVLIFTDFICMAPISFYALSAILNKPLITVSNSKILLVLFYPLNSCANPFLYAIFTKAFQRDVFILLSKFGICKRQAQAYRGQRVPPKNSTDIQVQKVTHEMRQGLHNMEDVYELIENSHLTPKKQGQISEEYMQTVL
How it was run: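 TSHR-HEK293 cells were plated and held 18 h at 37C/5% CO2, then given compound plus Ro20-1724 and stimulated with TSH at 1.5 ng/mL final. After 30 min at room temperature, cAMP was detected with cAMP-d2/anti-cAMP-cryptate (1 h) by fluorescence.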

[6] = qHTS assay to identify small molecule agonists of the estrogen receptor alpha (ER-alpha) signaling pathway in the presence of an antagonist - cell viability counter screen (AID 1259386);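 note: cells exposed to compounds for 22 h at 37 °C before the viability read; nearly all actives have a fitted effect of over 30% in size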; note: potency is the fitted concentration of half-maximal effect
How it was run: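 Cytotoxicity was measured in parallel with the ERE-luciferase agonist screen, in the same wells. The cells were VM7Luc4E2, which endogenously express ER-alpha, and treatment was with compounds plus 10.0nM ICI-182,780 for 22hr.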

[7] = molecular target: Progesterone receptor (Homo sapiens) (UniProt P06401); experiment: qHTS assay to identify small molecule agonists of the progesterone receptor (PR) signaling pathway (AID 1346784; calls by dose curve; note: nearly all actives have a fitted effect of over 30% in size)
Chain of Progesterone receptor (Homo sapiens) (P06401 whole entry, looked up): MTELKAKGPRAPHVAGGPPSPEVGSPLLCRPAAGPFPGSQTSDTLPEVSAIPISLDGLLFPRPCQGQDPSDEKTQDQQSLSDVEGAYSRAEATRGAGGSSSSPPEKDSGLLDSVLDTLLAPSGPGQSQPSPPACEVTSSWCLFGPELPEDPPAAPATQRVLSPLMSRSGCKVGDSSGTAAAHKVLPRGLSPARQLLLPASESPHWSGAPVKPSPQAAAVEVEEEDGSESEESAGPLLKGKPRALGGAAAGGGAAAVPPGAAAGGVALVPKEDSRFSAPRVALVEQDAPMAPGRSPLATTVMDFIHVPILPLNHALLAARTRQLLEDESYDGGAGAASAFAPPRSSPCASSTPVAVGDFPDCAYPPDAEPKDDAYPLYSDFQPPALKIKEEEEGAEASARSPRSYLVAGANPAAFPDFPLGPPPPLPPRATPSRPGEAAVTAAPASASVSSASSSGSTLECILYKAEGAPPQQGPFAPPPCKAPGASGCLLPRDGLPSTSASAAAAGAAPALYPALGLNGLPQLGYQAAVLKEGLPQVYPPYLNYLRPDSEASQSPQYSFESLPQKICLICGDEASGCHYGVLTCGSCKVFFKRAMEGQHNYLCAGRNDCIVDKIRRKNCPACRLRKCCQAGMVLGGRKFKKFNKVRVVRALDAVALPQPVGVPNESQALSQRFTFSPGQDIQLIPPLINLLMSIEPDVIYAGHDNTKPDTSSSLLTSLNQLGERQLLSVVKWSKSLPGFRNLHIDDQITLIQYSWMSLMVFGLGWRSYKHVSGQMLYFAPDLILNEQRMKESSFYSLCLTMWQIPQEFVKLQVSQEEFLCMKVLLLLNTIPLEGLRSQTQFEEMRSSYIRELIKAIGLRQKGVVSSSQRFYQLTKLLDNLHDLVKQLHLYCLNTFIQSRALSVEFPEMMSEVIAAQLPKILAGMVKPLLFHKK
How it was run: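 Beta-lactamase reporter read-out: after 16 hr compound treatment at 37C and a further 2 hr at room temperature with LiveBLAzer B/G FRET substrate, fluorescence was measured in PR-UAS-bla HEK 293T cells grown in 2% charcoal-stripped serum.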

[8] = molecular target: Progesterone receptor (Homo sapiens) (UniProt P06401); experiment: qHTS assay to identify small molecule antagonists of the progesterone receptor (PR) signaling pathway (AID 1346795; active = well fitted inhibition curve with a large enough effect in the signal ratio in the repeat runs, not every such curve was filed as active; the % refers to the signal ratio)
How it was run: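 Read-out is fluorescence from the LiveBLAzer B/G FRET substrate, cleaved by a UAS-controlled beta-lactamase in PR-UAS-bla HEK293T cells after 16 hr exposure to compound plus 1 nM promegestone (final), followed by 2 hr at room temperature.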

[9] = qHTS assay to identify small molecule antagonists of the TGF-beta/Smad signaling pathway - cell viability counter screen (AID 1346824); note: nearly all actives have a fitted effect of over 50% in size
How it was run: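 SBE-bla HEK 293T cells were plated overnight at 37 C, then given compounds in DMSO plus TGF-beta1 (added as 0.25 ng/mL solution) for 5 hr. After the bla read, CellTiter-Glo was added to the same wells and luminescence read after 30 min at room temperature.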

[10] = qHTS assay to identify small molecule agonists of the TGF-beta/Smad signaling pathway - cell viability counter screen (AID 1346829); note: top concentration of the series differs between compounds; nearly all actives have a fitted effect of over 45% in size
How it was run: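 HEK 293T SBE-bla line, 5 hr compound exposure at 37 C, multiplexed CellTiter-Glo viability read by luminescence.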

[11] = qHTS assay to identify small molecule agonists of the TGF-beta/Smad signaling pathway (AID 1346859; active = well fitted activation curve with a large enough effect in the signal ratio in the repeat runs, not every such curve was filed as active; the % refers to the signal ratio; note: series mostly up to about 77 µM)
How it was run: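 SBE-bla HEK 293T, 4,000 cells/well, plated o/n; cpd in DMSO, 5 hr, 37 C/5% CO2; B/G FRET substrate 2 hr RT; ex 405, em 460/530 nm.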

[12] = molecular target: Thyrotropin-releasing hormone receptor (Homo sapiens) (UniProt P34981); experiment: qHTS assay to identify small molecule antagonists of the thyrotropin-releasing hormone receptor (TRHR) signaling pathway (AID 1346877; active = well fitted inhibition curve with a large enough effect in the repeat runs, not every such curve was filed as active; note: series mostly up to about 51 µM)
Chain of Thyrotropin-releasing hormone receptor (Homo sapiens) (P34981 whole entry, looked up): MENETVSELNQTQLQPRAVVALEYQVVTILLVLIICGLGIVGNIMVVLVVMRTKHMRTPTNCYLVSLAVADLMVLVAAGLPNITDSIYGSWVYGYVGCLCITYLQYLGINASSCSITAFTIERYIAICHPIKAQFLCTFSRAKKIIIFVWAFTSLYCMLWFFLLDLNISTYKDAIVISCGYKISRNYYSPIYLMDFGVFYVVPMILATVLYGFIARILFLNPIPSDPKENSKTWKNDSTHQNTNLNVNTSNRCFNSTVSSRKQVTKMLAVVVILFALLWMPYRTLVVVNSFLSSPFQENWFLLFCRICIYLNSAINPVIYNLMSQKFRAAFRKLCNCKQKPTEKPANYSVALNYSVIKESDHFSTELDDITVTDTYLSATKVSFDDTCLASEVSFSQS
How it was run: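 Antagonism is measured as suppression of the calcium response to 1 nM TRH in TRHR-HEK293 cells that have been dye-loaded for 2 h at 37 °C after overnight plating. Each compound is tested at 15 concentrations in triplicate.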

[13] = molecular target: Thyrotropin-releasing hormone receptor (Homo sapiens) (UniProt P34981); experiment: qHTS assay to identify small molecule agonists of the thyrotropin-releasing hormone receptor (TRHR) signaling pathway (AID 1346891; calls by dose curve; note: series mostly up to about 58 µM)
How it was run: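 Intracellular calcium rise, read as fluorescence every second for 3 min, served as the agonist signal in dye-loaded HEK293 cells expressing TRHR; each compound ran at 15 concentrations in triplicate.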

[14] = Human pregnane X receptor (PXR) small molecule agonists, qHTS cell viability counter screen (AID 1346977); note: nearly all actives have a fitted effect of over 50% in size; note: potency is the fitted concentration of half-maximal effect
How it was run: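 PXR-Luc HepG2, 2,000 cells/well, 5% charcoal-stripped FBS; 5hr settle; cpd 24hr, 37C/5% CO2; CellTiter-Fluor at 23hr, read 1hr later (fluorescence).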

[15] = Caspase-3/7 induction in HepG2 cells by small molecules, qHTS assay (AID 1346978); note: nearly all actives have a fitted effect of over 15% in size
How it was run: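 Wild-type HepG2 cells (2,000/well) were settled 5 h at 37 C, 5% CO2, then exposed to compounds in DMSO for 17 h. Caspase-3/7 activity was read by luminescence 30 min after adding Caspase-Glo 3/7 reagent at room temperature.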

[16] = Caspase-3/7 induction in CHO-K1 cells by small molecules, qHTS cell viability counter screen (AID 1346979); note: nearly all actives have a fitted effect of over 35% in size; note: potency is the fitted concentration of half-maximal effect
How it was run: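 Cells (CHO-K1, wild type) are plated at 1,500 per well and incubated 5hr. Test compounds in DMSO are then pinned in, followed by 16hr at 37C and 5% CO2. Viability is read by CellTiter-Fluor fluorescence after 1hr.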

[17] = Caspase-3/7 induction in CHO-K1 cells by small molecules, qHTS assay (AID 1346980); note: nearly all actives have a fitted effect of over 15% in size
How it was run: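 Wild-type cells were seeded at 1,500 per well and settled 5 hr at 37 C, 5% CO2, then exposed to DMSO-dissolved compounds for 17 hr. Caspase-Glo 3/7 reagent was added, and luminescence was read after 30min at room temperature.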

[18] = qHTS assay to identify small molecule antagonists of the progesterone receptor (PR) signaling pathway - cell viability counter screen (AID 1346798);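 note: HEK293T PR-UAS-bla cells stimulated with the agonist R5020; series mostly up to about 92 µM; nearly all actives have a fitted effect of over 50% in size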
How it was run: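 HEK293T PR-UAS-bla, 2% charcoal-stripped FBS; 4 hr pre-plate; cpd + R5020, 16 h 37C; LiveBLAzer read first; then CellTiter-Glo 30 min RT, luminescence.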

[19] = qHTS assay to identify small molecule agonists of the progesterone receptor (PR) signaling pathway - cell viability counter screen (AID 1346799; calls by dose curve; note: nearly all actives have a fitted effect of over 45% in size)
How it was run: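 Luminescence from CellTiter-Glo, added after the beta-lactamase FRET read in the same wells, gave cytotoxicity in PR-UAS-bla HEK293T cells treated with compounds for 16 hr at 37C.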

[20] = Caspase-3/7 induction in HepG2 cells by small molecules, qHTS cell viability counter screen (AID 1346981); note: series mostly up to about 92 µM; nearly all actives have a fitted effect of over 30% in size
How it was run: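 Cell viability is measured as a cytotoxicity counter screen alongside the Caspase-Glo 3/7 readout in identical wells. Wild-type HepG2 cells are treated with test compounds for 16 hr at 37 C before CellTiter-Fluor addition and a 1-hr incubation.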

Compound | outcome [1] | outcome [2] | outcome [3] | outcome [4] | outcome [5] | Potency [6] | Potency [7] | Potency [8] | outcome [9] | outcome [10] | outcome [11] | outcome [12] | outcome [13] | Potency [14] | outcome [15] | Potency [16] | outcome [17] | Potency [18] | Potency [19] | Potency [20]
CCN(CC)C(=O)C1CN2CCc3cc(OC)c(OC)cc3C2CC1OC(C)=O (stereo unspecified) | inactive | inactive | inactive | inactive | inactive | inactive | inactive | inactive | inactive | inactive | inactive | inactive | inactive | inactive | inactive | inactive | inactive | – | – | –
OC(CCN1CCCCC1)(c1ccccc1)c1ccccc1 | inactive | – | inactive | – | – | – | – | inactive | inactive | inactive | inactive | inactive | inactive | – | inactive | inactive | inactive | inactive | inactive | inactive
Nc1ccc(S(=O)(=O)Nc2ccccn2)cc1 | inactive | inactive | inactive | inactive | inactive | inactive | inactive | inactive | inactive | inactive | inactive | – | – | inactive | inactive | inactive | inactive | inactive | inactive | inactive
COc1ccc(/C=N/NC(=O)c2ccncc2)cc1OC | inactive | inactive | inactive | inactive | inactive | inactive | inactive | inactive | inactive | inactive | inactive | inactive | inactive | inactive | inactive | inactive | inactive | inactive | inactive | inactive
CC(=O)N1CCN(c2ccc(O)cc2)CC1 | inactive | inactive | inactive | inactive | inactive | inactive | inactive | inactive | inactive | inactive | inactive | inactive | inactive | inactive | inactive | inactive | inactive | inactive | – | inactive
CCCCC[Si](OCC)(OCC)OCC | inactive | inactive | – | inactive | inactive | inactive | inactive | inactive | inactive | inactive | inactive | – | – | inactive | inactive | inactive | inactive | – | – | inactive
COc1cc([N+](=O)[O-])ccc1N | inactive | – | inactive | inactive | inactive | 38.6 µM (active) | inactive | – | inactive | inactive | inactive | inactive | inactive | 61.1 µM (active) | inactive | 54.5 µM (active) | inactive | inactive | inactive | –
CN[C@@H]1[C@H](O)[C@H](NC)[C@H]2O[C@@]3(O)C(=O)C[C@@H](C)O[C@H]3O[C@@H]2[C@H]1O | inactive | inactive | inactive | inactive | inactive | inactive | inactive | inactive | inactive | inactive | inactive | – | – | inactive | inactive | inactive | inactive | inactive | inactive | –
CCCCCCCCCCC | inactive | inactive | inactive | inactive | inactive | inactive | inactive | inactive | inactive | inactive | inactive | – | – | inactive | inactive | inactive | inactive | – | – | inactive
CC(C)COC(=O)COc1ccc(Cl)cc1Cl | inactive | inactive | – | inactive | inactive | inactive | inactive | inactive | inactive | inactive | inactive | inactive | inactive | inactive | inactive | inactive | inactive | inactive | inactive | inactive
Cc1ncc([N+](=O)[O-])n1CC(O)CCl (stereo unspecified) | inactive | inactive | – | inactive | inactive | inactive | inactive | inactive | inactive | inactive | inactive | inactive | inactive | inactive | inactive | inactive | inactive | inactive | inactive | –
CC(=O)OC(C(=O)c1ccccc1)c1ccccc1 (stereo unspecified) | inactive | inactive | inactive | inactive | inactive | inactive | inactive | inactive | inactive | inactive | inactive | – | – | inactive | inactive | inactive | inactive | inactive | inactive | inactive
Nc1cc(C(=O)O)ccc1Cl | inactive | inactive | inactive | inactive | inactive | inactive | inactive | inactive | inactive | inactive | inactive | inactive | inactive | inactive | inactive | inactive | inactive | inactive | inactive | –
CNC(=O)NC | inactive | inactive | inactive | inactive | inactive | inactive | inactive | inactive | – | inactive | inactive | – | – | inactive | inactive | inactive | inactive | inactive | inactive | inactive
O=C(CN1CCN(Cc2ccc3c(c2)OCO3)CC1)N1c2ccccc2Sc2ccccc21 | inactive | inactive | – | inactive | inactive | inactive | – | inactive | inactive | inactive | inactive | inactive | inactive | inactive | inactive | inactive | inactive | inactive | inactive | –
